# Test results taken from PubChem BioAssay (NCI).
# Compounds without any hit were thinned out: in the full panel of roughly 83,000, 20% have a hit.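 Plates (96-well) were seeded with cells, treated with compound at one concentration, and incubated for 48 hours before percent growth was determined.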 Values without a mark were called inactive. Calls of active or inactive are those of the source. The calls were made as follows: active = growth percent below 10; inactive = the rest.
# Columns and labels:
# Assay in all cases: NCI-60 one-dose screen, 48 h (100 = growth as untreated, 0 = no growth, -100 = all killed)
# Conditions in all cases: 10 µM
# DU-145 prostate = test system: DU-145 prostate
# K-562 leukemia = test system: K-562 leukemia
# MALME-3M melanoma = test system: MALME-3M melanoma
# MDA-MB-231 breast = test system: MDA-MB-231 breast
# RXF 393 renal = test system: RXF 393 renal
# SF-268 CNS = test system: SF-268 CNS
# SF-295 CNS = test system: SF-295 CNS
# SF-539 CNS = test system: SF-539 CNS
# UACC-257 melanoma = test system: UACC-257 melanoma
# M14 melanoma = test system: M14 melanoma
Structure (SMILES),growth (DU-145 prostate),growth (K-562 leukemia),growth (MALME-3M melanoma),growth (MDA-MB-231 breast),growth (RXF 393 renal),growth (SF-268 CNS),growth (SF-295 CNS),growth (SF-539 CNS),growth (UACC-257 melanoma),growth (M14 melanoma)
O=C(O)c1ccc(CNc2ccc(C(=O)CCl)cc2)cc1,101%,92.1%,111%,104%,78.4%,109%,86.1%,102%,75%,105%
CC(C)OP(=O)(O)c1ncc(-c2ccc(C(F)(F)F)cc2)c(NC2CCCCCC2)n1,90.1%,36.3%,5.39% (active),89.9%,90.1%,75.6%,11.5%,92.4%,28.6%,53.7%
CCCc1ccnc(NS(=O)(=O)c2ccc(N)cc2)n1,117%,54.7%,67.1%,81.9%,102%,95.6%,95.9%,71.8%,43.4%,95.8%
CC1=CSC2=NC(c3ccc(Cl)c(Cl)c3)=CC(c3ccc(Cl)cc3)N12 (stereo not given),20.5%,17%,-22.7% (active),-44% (active),-47.7% (active),14.7%,99.6%,-46.7% (active),18.7%,0.183% (active)
CN(C)c1ccc2c(c1)OC(N)=C(C#N)C2c1ccc2c(c1)CCO2 (stereo not given),26.7%,17%,87.5%,21.7%,23.5%,47.7%,-3.28% (active),-0.663% (active),58%,10%
CCOC(=O)c1ccc(NC(=O)Nc2nncs2)cc1,-18% (active),7.79% (active),22.2%,14.8%,-15.2% (active),29.3%,-39.9% (active),14.6%,67.9%,4.02% (active)
CCCCCCCC/C=C/CCCCCCCCC1=NCCN1CCO,84.7%,-11.8% (active),85.8%,68.3%,56.8%,77.3%,39.6%,75.6%,83.5%,74%
CCCCOCCOCCOCc1cc2c(cc1Br)OCO2,107%,94.7%,94.8%,97.1%,108%,103%,100%,92.5%,101%,110%
N#Cc1ncc(-c2cc(F)ccc2F)c(NC2CCCCCC2)n1,97.8%,90.2%,114%,60.7%,82.8%,60%,69.1%,79.7%,81.8%,104%
O=C1/C(=C/c2ccc(O)cc2)CSc2ccc(Cl)cc21,102%,64%,111%,77.5%,91.1%,93%,91.6%,85.5%,100%,88.8%
COc1ccc2oc(=O)cc(C3c4ccc([nH]4)C(c4cc(=O)oc5ccc(OC)cc45)c4ccc([nH]4)C(c4cc(=O)oc5ccc(OC)cc45)c4ccc([nH]4)C(c4cc(=O)oc5ccc(OC)cc45)c4ccc3[nH]4)c2c1 (stereo not given),-19.3% (active),-20.5% (active),2.83% (active),-16.5% (active),-77.3% (active),20.4%,9.08% (active),-26.9% (active),33.7%,3.08% (active)
O=C(O)CN1C(=O)C=CC1=O,104%,96.4%,97.7%,107%,98.9%,94.4%,103%,96.2%,115%,106%
CC(=O)c1c(O)cc2c3c1OC(C)(C)C1CCC(C)(CC31)O2 (stereo not given),104%,90.1%,93.8%,106%,94.8%,98.3%,90.2%,89.8%,126%,92.2%
COc1nc2c(c(=O)[nH]1)C(c1ccc(Oc3ccnc4cc(Cl)ccc34)c(OC)c1)C=C(c1cc(OC)c(OC)c(OC)c1)N2 (stereo not given),95.1%,87.8%,109%,80.8%,106%,103%,99.1%,108%,92.2%,98.8%
CCc1ccc(-c2nnc(COc3ccc(-c4nc5cc(Cl)c(Cl)cc5[nH]4)cc3OC)o2)cc1,66.6%,15.5%,57.9%,58%,46%,99.1%,88.2%,26.1%,91.4%,52.6%
C[C@H](NC(=O)[C@@H]1CSSC[C@@H](NC(=O)Cc2nc3ccccc3cc2O)C(=O)NCC(=O)N1C)c1ccccc1,83.3%,43.9%,125%,70.8%,122%,86.6%,104%,79.3%,85.4%,64.8%
O=S(=O)(O)C1(O)CCCCC1,54.1%,85.3%,86.9%,84.4%,89.4%,104%,82.5%,84%,102%,91.2%
COc1ccc(/C=C2\SC(=S)N(CCCN3CCOCC3)C2=O)c(OC)c1,100%,83.8%,118%,96.9%,108%,104%,107%,104%,102%,95.6%
O=S(=O)(NCl)c1ccccc1,106%,97.3%,97.5%,115%,109%,99.9%,94.3%,106%,103%,107%
Cc1ccccc1C1=N[C@@H](Cc2ccccc2)C(=O)c2c(nc3ccccn23)N1,113%,113%,109%,104%,105%,104%,96.5%,99.4%,87.3%,102%
O=C1CC(c2cccc(-c3cccnc3)c2)=Nc2ccc(Br)cc2N1,65.8%,54.2%,40.9%,43.6%,40.2%,44.1%,48.7%,55.7%,38.5%,37.8%
COc1cc(-c2cc(-c3ccc(C)cc3)nc3nc(N)[nH]c(=O)c23)ccc1Oc1ccnc2cc(Cl)ccc12,87.7%,74.4%,104%,66.6%,77.8%,77.4%,101%,103%,90.1%,101%
O=C1/C(=C/c2ccc(O)cc2)Cc2ccc(Cl)cc21,111%,81.8%,106%,61.5%,59.7%,95.9%,92.3%,82.6%,86%,82.5%
CCn1nc(-c2ccccn2)c2cccnc2c1=S,97%,35.7%,68.4%,53.3%,110%,94.8%,78.1%,89.1%,35.8%,65%
Cc1c(C(=O)N[C@H](CO)Cc2ccccc2)[nH]c2ccc(Cl)cc2c1=O,110%,95.5%,104%,115%,122%,104%,98.2%,98.9%,108%,98.2%
C=CCN1C(=O)/C(=C\c2ccc3c(c2)CCC3)SC1=S,106%,103%,93.7%,98.8%,101%,102%,95.2%,95.5%,110%,101%
CN(C)Cc1cccs1,111%,109%,96.7%,90.4%,99.3%,95.2%,100%,96.1%,96.9%,94.8%
